GLP1R ag – GLP-1 receptor (human) agonism | HEK293 GLP-1R CRE-luciferase, luminescence, 4-6 h; cells express a hypersensitive GLP-1R form | Potency, µM (top dose mostly 45.6 µM), hits mostly activators | 380,000 tested, 0.007% active | AID 624172
DRD3 antagonist – antagonists of human D3 dopamine receptor | P35462 | D3R cells, DiscoveRx beta-arrestin luminescence, antagonist mode; stronger effect = lower value | max response, negative = inhibition, % | 360,000 tested, 2.5% active | AID 652054; in the data active = max response below about -50%; inconclusive = no clear call, values can overlap the other calls
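Cells expressing the human receptor were seeded at 1500 cells/well, incubated overnight at 37 degrees C in 5% CO2, then exposed to library compounds with dopamine controls for 90 minutes at 37 degrees C before luminescent detection.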
GLP-1R inv ag – acts as inverse agonist at human GLP-1 receptor. P43220. HEK293 GLP-1R CRE-luciferase, luminescence, 24 h; GLP-1R form is constitutively active. Potency, µM (series often up to 38.3 µM), usual class: inhibitors. 410,000 tested, 1.6% active. AID 624417; note: nearly all actives have a fitted effect of over 55% in size
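HEK293 cells stably co-expressing a cAMP-responsive luciferase reporter and constitutively active GLP-1R were seeded, incubated 12 h, then exposed to compounds for 24 h at 37 C. Luminescence was read 12 min after detection reagent; inverse agonists lower signal.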
GLP1R cytotox – cytotoxicity counter-screen for GLP-1 receptor inverse agonists | HEK293 cAMP-luciferase reporter cells, luminescence, 24 h | Potency, µM (highest dose often 38.3 µM), most hits filed as inhibitors | 410,000 tested, 0.13% active | AID 624418;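 note: loss of luciferase light is scored as toxicity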
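Cells in DMEM/10% Nu serum/1% pen-strep, 1536-well format. Pre-incubated 12 h, dosed with 23 nL compound, incubated a further 24 h. Luciferase detection, 12 min at room temp, luminescence.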
DRD3 agonist – activates the human D3 dopamine receptor; D3R DiscoveRx beta-arrestin cells, luminescence, 90 min; max activation, %; 410,000 tested, 0.58% active; AID 652048; in the data active = max activation above about 30%
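Cells at 1500/well, incubated overnight, then treated with pinned compounds (dopamine as control) for 90 min at 37 degrees C. DiscoveRx reagent added for 30 - 60 minutes at room temperature; luminescence read.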
ClpP mod – qHTS Assay for Activators of ClpP; purified B. subtilis ClpP, FRET peptide cleavage, 20 min; Potency, µM (series often up to 57.5 µM); 340,000 tested, 1.9% active; active = well fitted falling curve with a large enough effect; inconclusive = small, poorly fitted or top-dose-only effect; inactive = no such curve, though single readings can be large or run the other way; note: the source files actives as falling curves though it sought activators and does not explain the sign; nearly all actives have a fitted effect of over 65% in size
Target sequence (P80244 whole entry, looked up): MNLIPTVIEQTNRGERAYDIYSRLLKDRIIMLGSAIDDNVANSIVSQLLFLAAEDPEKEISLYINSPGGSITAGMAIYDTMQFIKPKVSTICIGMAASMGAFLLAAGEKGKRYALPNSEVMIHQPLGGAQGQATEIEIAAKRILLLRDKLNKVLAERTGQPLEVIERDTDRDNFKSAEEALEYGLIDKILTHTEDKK
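Buffer: 100 mM Tris/HCl pH8, 100 mM KCl, 0.05% low protease BSA, 2.5% glycerol, 0.01% Tween-20. ClpP 10 microg/mL final; 20 min RT; delta FRET normalized to ADEP and DMSO controls.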
Hits are given with their value; i = inactive; ? = inconclusive; nt = not tested or not shown. In the library only some 5.7% were active in any assay of this set; here they are far more common. Unless noted, calls come from the whole dose curve; as a rule, active = well fitted curve in the direction sought with a large enough effect; inconclusive = small, poorly fitted or top-dose-only effect, or another doubt; inactive = no such curve, though single readings can be large; an effect the other way counts as inactive or inconclusive.

SMILES	GLP1R ag	DRD3 antagonist	GLP-1R inv ag	GLP1R cytotox	DRD3 agonist	ClpP mod
CN(C)c1ccc(N=Nc2ccc(C(=O)O)cc2)cc1	i	?	2.5µM	?	i	nt
C(=C\c1ccccc1)/CN1CCN(C(c2cc3ccccc3o2)c2nnnn2Cc2ccccc2)CC1 (centres undefined)	i	-104	i	i	i	i
CCOc1ccc(-n2c(-c3ccc(Br)cc3)cc3c2CC(C)(C)CC3=O)cc1	nt	nt	i	i	i	i
O=C1C2CCCCN2C(=O)N1CCCN1CCN(c2ccc(F)cc2)CC1 (centres undefined)	i	-57.1	i	i	i	nt
Cc1ccccc1C(=O)Nc1ccc(S(=O)(=O)N2CCC(c3nc4ccccc4s3)CC2)cc1	nt	nt	i	i	i	i
COc1ccc(NC(C)c2cc(Cl)ccc2O)cc1 (centres undefined)	i	i	i	i	i	3.2µM
COc1ccc(S(=O)(=O)N2CCCC(C(=O)NCc3ccncc3)C2)cc1Cl (centres undefined)	i	-71	i	i	i	i
CC1(C)CC(NS(=O)(=O)c2ccc3ccccc3c2)CC(C)(C)N1	i	?	11µM	i	i	nt
O=C(c1ccc2c(c1)OCO2)N1CCC2(CC1)Oc1ccc(Cl)cc1C(=O)C21CC(c2ccccc2)=NO1 (centres undefined)	i	i	i	4.5µM	i	i
CCOc1ccc(C2C=C(c3cccc(OC)c3)Nc3nnnn32)cc1 (centres undefined)	i	nt	i	i	i	i
COc1ccc(C[C@@H]2OC3(C=CC(=O)C=C3)O[C@H]2Cc2ccc(OC)cc2)cc1	i	-118	?	4.5µM	i	i
CCCC(=O)N1CCN(c2ccc(NC(=O)c3cccs3)cc2Cl)CC1	i	?	?	i	i	nt
COCCn1c(-c2ccc(OC)cc2)cnc1SCC(=O)Nc1ccc(OC)cc1OC	i	i	i	i	i	i
COc1ccc(-n2cc(C(=O)OCc3ccc(F)c(F)c3)c3ccccc3c2=O)cc1	nt	nt	i	i	i	i
CCc1ccc2oc(-c3cc(NC(=O)c4cc([N+](=O)[O-])ccc4N4CCOCC4)ccc3Cl)nc2c1	i	nt	i	i	i	i
CCC1CCCCN1S(=O)(=O)c1ccc(C(=O)Nc2nnc(-c3ccccc3Cl)o2)cc1 (centres undefined)	i	-86	?	i	i	i
CCOC(=O)C1(Cc2cccc(Cl)c2)CCCN(C(=O)c2cc(C)on2)C1 (centres undefined)	i	?	i	i	i	i
Cc1cc(NC(=O)CN2C(=O)NC3(CCCCCC3)C2=O)ccc1Br	i	i	10µM	i	i	i
CC(=O)C(C)Oc1cc(C)cc2oc(=O)c(C)c(C)c12 (centres undefined)	i	i	i	i	i	3.16µM
CCOc1ccc(NC(=O)Cn2c(=O)n(Cc3nc(-c4ccccc4)no3)c(=O)c3cc4c(cc32)OCO4)cc1	nt	nt	i	i	i	25.1µM
COc1ccc(-c2[nH]ncc2CN(C)CCCN2CCOCC2)cc1F	i	i	i	i	i	nt
COc1cc2c(cc1NC(=O)Nc1ccccc1)oc1ccccc12	i	?	?	i	i	28µM
CCCCNC(=O)CCC(=O)Nc1ccc2nc(N3CCOCC3)cc(C)c2c1	i	i	i	i	i	i
CNC(=O)Cn1c(C)cc(=O)c2cccc(OC)c21	i	i	i	i	i	i
CCCNC(=O)CN1C(=O)c2c(c3ccccc3n2C)C1c1ccc(OC)cc1 (centres undefined)	nt	nt	i	i	i	28µM
SMILES	GLP1R ag	DRD3 antagonist	GLP-1R inv ag	GLP1R cytotox	DRD3 agonist	ClpP mod
Cc1cc(F)ccc1S(=O)(=O)Nc1ccccc1C(=O)Nc1ccccc1-c1nc2ccccc2[nH]1	i	i	6.31µM	?	i	31.6µM
CCCCc1nn2c(=O)cc(COC(=O)c3ccccc3C)nc2s1	nt	nt	i	i	i	i
CN(C(=O)n1cnc2ccccc21)c1ccccc1	i	i	i	i	i	i
COC(=O)c1ccccc1NC1=C/C(=N\S(=O)(=O)c2ccc(C(=O)O)cc2)c2ccccc2C1=O	i	-99.2	?	?	i	nt
CC(C)c1nnc(NC(=O)c2nc(S(=O)(=O)Cc3ccc(F)cc3)ncc2Cl)s1	i	-61	?	i	i	nt
O=C(CSc1nc2[nH]ncc2c(=O)[nH]1)Nc1cc(C(F)(F)F)ccc1Cl	i	i	i	i	i	i
Cc1cc(N2CCOCC2)nc2ccc(NC(=S)NC(C)C)cc12	i	i	i	i	i	i
